Results taken from PubChem BioAssay AID1851 (National Center for Advancing Translational Sciences (NCATS), 2009).
The campaign covered roughly 16,000 compounds. About 4,000 (25%) were called active. About 26% were inconclusive and are not listed. A selection follows. Values without a mark were called inactive. The call rests on the fitted dose curve; in most records, active means well fitted curve in the direction sought with a large enough effect; inconclusive means small, poorly fitted or top-dose-only effect, or effect the other way; inactive means no such curve, though single readings can be large or run the other way.
On the % scale 0 is the no-effect control and ±100 the full control effect.

The compounds below were run against Cytochrome P450 2C9 (Homo sapiens) (UniProt P11712) (assay: Cytochrome panel assay with activity outcomes). Conditions: recombinant CYP, pro-luciferin dealkylation, luminescence, p450-cyp2c9; series mostly up to 57.1 µM.
Sequence of Cytochrome P450 2C9 (Homo sapiens) (P11712 whole entry, looked up): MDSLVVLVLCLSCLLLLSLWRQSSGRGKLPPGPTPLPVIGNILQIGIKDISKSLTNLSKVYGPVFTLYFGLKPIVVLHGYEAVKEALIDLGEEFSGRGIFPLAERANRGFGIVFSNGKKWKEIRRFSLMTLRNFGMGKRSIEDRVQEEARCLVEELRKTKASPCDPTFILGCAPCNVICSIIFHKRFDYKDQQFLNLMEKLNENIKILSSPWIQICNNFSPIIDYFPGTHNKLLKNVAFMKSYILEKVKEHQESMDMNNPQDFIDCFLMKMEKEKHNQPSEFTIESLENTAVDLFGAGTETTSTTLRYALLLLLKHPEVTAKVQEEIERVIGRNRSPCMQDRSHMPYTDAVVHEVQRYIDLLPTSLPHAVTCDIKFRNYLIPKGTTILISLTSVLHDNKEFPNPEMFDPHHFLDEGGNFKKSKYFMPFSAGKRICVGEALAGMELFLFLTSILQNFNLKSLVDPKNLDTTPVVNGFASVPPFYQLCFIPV
With CC(C)CO/N=C1/C[C@@H](O)[C@@H](O)[C@@H]2[C@@H]3C(=O)N(C[C@@H]4CCCO4)C(=O)[C@H]3CC[C@H]12 the activity, negative = inhibition was 9.45% [at 11.4 µM].
N#Cc1ccc(CN2CC[C@@]3(CCCN(C(=O)c4cc(C(F)(F)F)cc(C(F)(F)F)c4)C3)C2)cc1 was tested, and the AC50 was “inactive”.
For COCCn1c(=O)[nH]c2cc(C(=O)N3CCN(c4ccccc4OC)CC3)ccc2c1=O, the AC50 was 7.94 µM (active).
With Cn1nc(C(F)(F)F)c(/C=N/OCc2c(Cl)cccc2Cl)c1Cl the AC50 was 1.58 µM (active).
CCOC(=O)c1c(C)nc2c(c1-c1ccc(OC)cc1)C(=O)CC(C)(C)C2 was tested, and the AC50 was 15.8 µM (active).
In the case of COc1ccc(CN(C(=O)Cc2cccs2)C(C(=O)NC2CCCC2)c2ccncc2)cc1 (stereo not given), the AC50 is reported as 5.01 µM (active).
C[C@H]1/C=C\CC(=O)OC[C@H](C)C(=O)N2CCC[C@@H]2C(=O)OC1 gave an activity, negative = inhibition of 4.32% [at 11.4 µM].
In the case of Cc1cc(OCCn2cc(/C(N)=N/O)c3ccccc32)ccc1Cl, the AC50 is reported as 12.6 µM (active).
For C[C@@H](Cc1ccccc1)Nc1ncnc2c1ncn2[C@@H]1O[C@@H](CO)[C@H](O)[C@@H]1O, the AC50 was “inactive”.
With NC(=S)N/N=C/c1ccccc1OCc1cccc(Cl)c1 the AC50 was 1.58 µM (active).
Work on CCOC(=O)N/N=C1/C[C@@H](O)[C@@H](O)[C@@H]2[C@@H]3C(=O)N([C@@H](C)c4ccccc4)C(=O)[C@H]3CC[C@H]12 yielded an activity, negative = inhibition of 27.2% [at 11.4 µM].
O=C(CCCCn1c(=O)c2ccccc2n(CC(=O)NC2CCCC2)c1=O)NC1CCCC1 was tested, and the AC50 was 10 µM (active).
In the case of COc1cccc(Cn2c(=O)c(-c3ccc(Cl)cc3)nc3cnc(N4CCNCC4)nc32)c1, the AC50 is reported as 12.6 µM (active).
With O=C(O)c1ccc(C(=O)c2ccccc2C(=O)O)cc1C(=O)O the activity, negative = inhibition was -6.86% [at 11.4 µM].
CCOc1ccc(N(CC(=O)NCc2ccc(OC)cc2)S(=O)(=O)c2c(C)noc2C)cc1 was tested, and the AC50 was “inactive”.
Oc1ccc(C2Nc3cccc4cccc(c34)N2)c(O)c1 was tested, and the AC50 was 14.1 µM (active).
CCN1C(=O)C(CC(=O)Nc2ccc(OC)cc2)N(Cc2cccs2)C1=S (stereo not given) was tested, and the AC50 was 7.08 µM (active).
For CN1CCN(c2ncc3ncc(=O)n(Cc4ccc(F)cc4)c3n2)CC1, the AC50 was “inactive”.
Compound Nc1nc(N)c2nn(-c3ccc(C(=O)O)cc3)nc2n1 has an activity, negative = inhibition of 7.68% [at 11.4 µM].
O=[N+]([O-])c1ccc2ncccc2c1CCc1c([N+](=O)[O-])ccc2ncccc12 was tested, and the activity, negative = inhibition was 13% [at 11.4 µM].
With C[N+]1(C)C[C@@H](O)C[C@@H]1C(=O)[O-] the AC50 was “inactive”.
For C[C@H](N[C@@H](C)COc1ccccc1)[C@H](O)c1ccc(O)cc1, the AC50 was “inactive”.
Cc1nn(S(=O)(=O)c2cccs2)c(C)c1Sc1ccc([N+](=O)[O-])cc1 was tested, and the AC50 was 4.47 µM (active).
CN(C)S(=O)(=O)Oc1cccc(C(=O)Nc2ccccc2Cl)c1 was tested, and the AC50 was 5.01 µM (active).
For c1ccc2c(c1)ncn2Cc1nnc2sc(-c3ccc4c(c3)OCO4)nn12, the AC50 was 3.16 µM (active).
CN(C)CCNC(=O)C(C(=O)c1ccc(F)cc1)n1ccccc1=O (stereo not given) was tested, and the AC50 was “inactive”.
COc1cccc(C(CC(=O)Nc2cccc3ccccc23)NC(=O)c2ccccc2)c1 (stereo not given) was tested, and the AC50 was 0.251 µM (active).
In the case of COc1ccc(-c2nc3cnc(N4CCN(C)CC4)nc3n(Cc3cccs3)c2=O)cc1, the AC50 is reported as “inactive”.
In the case of CCOc1nc(NC(C)C)nc(NC(C)C)n1, the AC50 is reported as “inactive”.
For O=C(Oc1ccc(OC(=O)c2ccco2)c(S(=O)(=O)c2ccc(Br)cc2)c1)c1ccco1, the AC50 was 0.708 µM (active).
For Cc1c(OC(=O)c2ccc([N+](=O)[O-])cc2)c2c(c[n+]1C)COC(C)(C)OC2, the AC50 was “inactive”.
With O=c1c(-c2ccccc2)nc2cnc(N3CCOCC3)nc2n1C1CC1 the AC50 was 10 µM (active).
With c1ccc2nc(C3=NCCN3)ccc2c1 the AC50 was “inactive”.
With O=C(Nc1ccc(F)cc1Cl)c1ccc2c(=O)n3c(nc2c1)CCCCC3 the AC50 was “inactive”.
With Cn1cc(-c2nc3cncnc3n(C3CC3)c2=O)c2ccccc21 the AC50 was “inactive”.
CC(CC(=O)O)CC(=O)Nc1ccc(S(N)(=O)=O)cc1 (stereo not given) was tested, and the AC50 was “inactive”.
COc1ccc(C(=O)Nc2ccc3c(c2)nc(CN2CCN(C(C)=O)CC2)n3C)cc1 was tested, and the AC50 was “inactive”.
With COc1ccc([C@@H]2CNC(=O)C2)cc1OC1CCCC1 the AC50 was “inactive”.
COc1ccccc1CNc1ncncc1-c1cccc(C#N)c1 showed an activity, negative = inhibition of -22.7% [at 2.29 µM].
For COc1ccccc1NC(=S)NCCc1ccccc1, the AC50 was “inactive”.
COc1ccccc1-c1nc(NCc2cccs2)c2ccccc2n1 showed an activity, negative = inhibition of 7.82% [at 2.29 µM].
With CC(=O)N1CCC[C@@]2(CCN(c3ccncc3)C2)C1 the AC50 was “inactive”.
In the case of CCN1CCN(C(=O)N[C@H](C(=O)N[C@@H]2C(=O)N3[C@@H]2SC(C)(C)[C@@H]3C(=O)O)c2ccccc2)C(=O)C1=O, the AC50 is reported as “inactive”.
CSCC[C@H](NC(=O)c1nn(C)c(=O)c2ccccc12)c1nc2ccccc2[nH]1 was tested, and the AC50 was 2 µM (active).
Cc1c(C(=O)N/N=C/c2ccccc2)sc(=S)n1C was tested, and the AC50 was “inactive”.
With COc1ccc(C/C(N)=N/OC(=O)Cc2ccccc2)cc1OC the AC50 was “inactive”.
O=C(O)CN(CCN(CC(=O)O)CC(=O)O)CC(=O)O.[Mn] gave an activity, negative = inhibition of -0.525% [at 11.4 µM].
Work on COC(=O)CCCC(=O)O yielded an activity, negative = inhibition of -1.69% [at 11.4 µM].
With O=C1C2CCC(C(O)C2)N1Cc1ccccc1 (stereo not given) the AC50 was “inactive”.
With COc1cc(NC(=O)c2cc3nc(-c4ccccc4)cc(-c4ccccc4)n3n2)cc(OC)c1OC the AC50 was 2.24 µM (active).
With C=CCSC1=Nc2sccc2C2=NC(=O)CN12 the AC50 was “inactive”.
In the case of CS(=O)(=O)c1nc(-c2ccccc2)cc(-c2ccccc2)c1C#N, the AC50 is reported as 0.282 µM (active).
For COc1ccc(-c2n[nH]c(C)c2-c2ccc(Cl)cc2)c(O)c1, the AC50 was 10 µM (active).
For COc1cccc(=O)c2c(C)n(-c3cc(C)cc(C)c3)c(C)c12, the AC50 was 3.98 µM (active).
For COC(=O)C1=C(C)NC(C)=C([N+](=O)[O-])[C@@H]1c1ccccc1C(F)(F)F, the AC50 was 0.158 µM (active).
For [Cu].[O-]/N=C1/C(=[OH+])Nc2ccccc21.[O-]Nc1c(O)[nH]c2ccccc12, the activity, negative = inhibition was -2.92% [at 11.4 µM].
O=C(NCCC1=CCCCC1)C1CCCN(c2nc3ccccc3o2)C1 (stereo not given) was tested, and the AC50 was 3.55 µM (active).
CCOc1cc(/C=N/NC(=O)CNc2cccc(C)c2)ccc1OC(=O)c1ccccc1 was tested, and the AC50 was 5.01 µM (active).
CC1=NC(C)(C)Cc2ccccc21 was tested, and the AC50 was “inactive”.
O=c1c(-c2cccc(F)c2)nc2cncnc2n1Cc1ccccc1Cl was tested, and the AC50 was 7.94 µM (active).
